According to PubChem BioAssay AID463212 (Sanford-Burnham Center for Chemical Genomics, 2010):
Among all 330,000 compounds or so, about 4,400 (1.3%) were called active. The entries come from a sample that favours actives as a whole. Unmarked numbers belong to inactive results.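 How the source made its calls: active means growth inhibition of the mutant yeast at or above 50%; inactive means the rest.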

Test: growth inhibition of tim23-1 ts yeast – luminescence, uHTS, primary screen (AID 463212);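 further: temperature-sensitive mutant grown at 25 °C; plate controls were DMSO-treated mutant yeast for no effect and medium wells lacking yeast for full effect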
Conditions: S. cerevisiae tim23-1 growth, BacTiter-Glo luminescence, 24 h; at 20 µM; hits give high values

First: CNC(=O)c1nnc(Cc2ccc(Cl)cc2)o1
Second: Cc1ccc(CNC(=O)c2cccnc2Cl)cc1
The inhibition of the first is higher: 13.1% for the first, -14.6% for the second.

First: Cc1nn(CC(=O)N2CCCCC2)c(=O)c2nn(-c3ccccc3)c(C)c12
Second: Cc1nn(CC(=O)NCc2ccccn2)c(C)c1[N+](=O)[O-]
The inhibition of the first is lower: 5.69% for the first, 24.7% for the second.

Going from `Cc1ccc(NC(=O)C(=O)NCc2ccc(/C=N/NC(=O)c3c(C)nc4cc(C)ccn34)o2)cc1` to `CSCCC(NC(=O)COc1ccccc1)C(=O)N(C)CC(=O)Nc1ccc(C)cc1` (stereo not drawn), the inhibition falls from 13.6% to 8.43%.

Going from `O=C(Nc1ccc(Cl)cc1)Nc1nnc(/C=C/c2ccccc2)s1` to `O=C(Nc1ccc(S(=O)(=O)Nc2ccccn2)cc1)c1ccccc1`, the inhibition falls from -4.19% to -13.7%.

First: CC(=O)C[C@@H](O)CC(=O)[C@H]1OC(=O)CCCCCCc2ccccc21
Second: O=C(Nc1ccccc1F)c1ccc(S(=O)(=O)N2CCCCCC2)cc1
The inhibition of the first is lower: 12.8% for the first, 34.9% for the second.

Going from `CCOC(=O)C1=C(C)N(C[C@@H]2CC[C@@H](Cc3ccc(-c4ccccc4)cc3)O2)C(=O)NC1c1ccc([N+](=O)[O-])cc1` (stereo partly drawn) to `CC[C@]1(C(=O)OC)[C@H]2C(=O)N(Cc3ccccc3)C(=O)[C@H]2[C@H]2CN=C(SCc3ccc(C#N)cc3)N21`, the inhibition rises from 34.6% to 46.4%.

Compared with `C=CCNC(=S)N1CCc2[nH]c3ccccc3c2C1`, `Cc1[nH]c2ccccc2c1-c1ccc(Cl)nn1` is higher in inhibition: -8.13% for the first, 5.43% for the second.

Compared with `CC[C@]1(C(=O)OC)[C@H]2C(=O)N(Cc3ccccc3)C(=O)[C@H]2[C@H]2CN=C(SCc3ccccc3)N21`, `O=C(c1cc2ccccc2o1)N1CCN(Cc2ccccc2)CC1` is lower in inhibition: 37.7% for the first, 12.6% for the second.

Compared with `COc1cccc(NC(=O)CN(C)C(=O)CSCc2nc3scc(-c4cccs4)c3c(=O)[nH]2)c1`, `COc1ccc(N(Cc2cc3ccc(C)cc3[nH]c2=O)S(=O)(=O)c2ccccc2)cc1` is higher in inhibition: 4.94% for the first, 48.9% for the second.

Compared with `Cc1ccc(NC(=O)Cn2c(=O)n(CCC(=O)NC3CCN(Cc4ccccc4)CC3)c(=O)c3ccccc32)cc1`, `N#CC(Cc1cc2ccccc2n1S(=O)(=O)c1ccccc1)OCc1ccccc1` (stereo not drawn) is higher in inhibition: -1.05% for the first, 30.3% for the second.

Compared with `CC(C)CNC(=O)COC(=O)c1ccccc1OCC(=O)Nc1ccc(Br)cc1`, `CCc1ccc(NC(=O)NC(C)c2ccc3c(c2)OCO3)cc1` (stereo not drawn) is higher in inhibition: -11.3% for the first, 22.5% for the second.

First: COC(=O)c1ccc(CNC(=O)c2ccc(S(=O)(=O)N3CCCCCC3)cc2)cc1
Second: CCOC(=O)C1CCCN(S(=O)(=O)c2ccc(-n3cnnn3)c(C)c2)C1 (stereo not drawn)
The inhibition of the first is higher: 15.9% for the first, 2.62% for the second.

Going from `CC(=O)Oc1ccc(C(C)=O)c2c1OCCO2` to `COc1ccc(/C(O)=C2/C(=O)C(=O)N(CC3CCCO3)C2c2ccc(OC)c(OC)c2)cc1` (stereo not drawn), the inhibition falls from 5.79% to -1.19%.

First: CCc1ccc(NC(=O)Cn2nc(C)c([N+](=O)[O-])c2C)cc1
Second: O=C(Nc1ccncc1)c1ccc(Cl)c([N+](=O)[O-])c1
The inhibition of the first is higher: 25.5% for the first, -42.5% for the second.

Compared with `O=C(NCc1nnc(SCC(=O)N2CCCc3ccccc32)o1)c1ccccc1F`, `O=C(CCS(=O)(=O)Cc1ccccc1F)NCCCN1CCCCC1` is lower in inhibition: 19.1% for the first, -8.7% for the second.

Compared with `O=C(/C=C/c1ccc(Cl)cc1Cl)c1cccnc1`, `Cc1ccc2c(N)c(C(=O)c3ccccc3)sc2n1` is higher in inhibition: 31.1% for the first, 48.6% for the second.

Compared with `CC1CCCCC1NC(=O)CCS(=O)(=O)c1cccc2nonc12` (stereo not drawn), `CC(C)c1ccc(S(=O)(=O)NC2CCCC2)cc1` is higher in inhibition: 4.3% for the first, 23.4% for the second.

Compared with `O=C1C(C=NCC2CCCO2)=C(O)c2ccccc21` (stereo not drawn), `CCOc1cc(-c2nc3cc(C)ccn3c2NCC2CCCO2)ccc1O` (stereo not drawn) is higher in inhibition: 6.49% for the first, 18.9% for the second.

Compared with `CC1CCC(NC(=O)C2c3ccccc3C(=O)N2Cc2ccc3c(c2)OCO3)CC1` (stereo not drawn), `CCOC(=O)C[C@H]1c2ccc(C(F)(F)F)cc2S(=O)(=O)N1c1ccccc1` is higher in inhibition: 9.09% for the first, 33.9% for the second.

Compared with `CC(=NCc1ccco1)c1c(C(F)(F)F)[nH]n(-c2nc3ccccc3s2)c1=O`, `CC1C(=O)C(C)C(c2ccc(O)cc2)NC1c1ccc(O)cc1` (stereo not drawn) is lower in inhibition: 22.4% for the first, 0.501% for the second.

First: COc1cc2c(C(=O)N(C)c3cc(Cl)ccc3OC)cn(C)c(=O)c2cc1OC
Second: COc1ccc(-c2nc3cnccn3c2NC2CCCCC2)cc1-c1cccc(Cl)c1
The inhibition of the first is lower: 10% for the first, 21.6% for the second.

First: CCc1nc2sc(C(=O)O)c(N)c2c2c1CCCC2
Second: CC(C)CCNC(=O)c1ccc2c(Cl)c3c(nc2c1)CCC3
The inhibition of the first is lower: -17.3% for the first, 43.3% for the second.

First: Cc1nnc(SCC(=O)N(C(C)C)C(C)C)nc1C
Second: O=C(COc1ccc([N+](=O)[O-])cc1Cl)Nn1cnnc1
The inhibition of the first is higher: 8.73% for the first, 6.97% for the second.

`CSc1ccc(S(=O)(=O)NC2CCCCC2)cc1` showed an inhibition of 31.1%.

For `c1ccc2cc(CCCc3cc4ccccc4cn3)ncc2c1`, the inhibition was 51.6% (active).
In the case of `O=C(Nc1ccccc1)c1nnsc1S(=O)(=O)c1ccc(Cl)cc1`, the inhibition is reported as 59.8% (active).
In the case of `CC[C@]1(C(=O)OC)[C@H]2C(=O)N(Cc3ccccc3)C(=O)[C@H]2[C@H]2CN=C(SCc3ccc(Cl)cc3)N21`, the inhibition is reported as 53.5% (active).
For `O=C(NCCc1ccc(F)cc1)c1ccc(S(=O)(=O)N2CCCCC2)cc1`, the inhibition was 53.6% (active).
In the case of `Cc1nn(CC(=O)Nc2nc3ccccc3s2)c(C)c1[N+](=O)[O-]`, the inhibition is reported as 69.8% (active).
With `O=C(/C=C/c1ccc(Cl)c([N+](=O)[O-])c1)c1cccnc1` the inhibition was 80.7% (active).
For `CC(=NCc1ccco1)C1=C(O)c2ccccc2C1=O`, the inhibition was 50.3% (active).
In the case of `CC(=NCc1ccc2c(c1)OCO2)C1=C(O)c2ccccc2C1=O`, the inhibition is reported as 51.6% (active).
In the case of `Cc1nc2sc(C(=O)c3ccccc3)c(N)c2c2c1CCCC2`, the inhibition is reported as 51.8% (active).
In the case of `COc1ccc(-c2nc3cc(C)ccn3c2NC2CCCCC2)cc1SC1CCCCC1`, the inhibition is reported as 52.3% (active).
With `Cc1ccc(S(=O)(=O)NC2CCCCCC2)cc1` the inhibition was 51.4% (active).
